Sampled rows, rich in hits. Any-hit rate of the full collection: about 1.7%.
GLP1R cytotox: cytotoxicity in counter-screen for GLP-1R inverse agonists | HEK293 cAMP-luciferase reporter cells, luminescence, 24 h | Potency, µM (top dose mostly 38.3 µM), without a hit: at the top dose activity change, negative = inhibition, usual class: inhibitors | 410,000 compounds, 0.13% hits;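 further: loss of luciferase light is scored as toxicity; on the % scale 0 is the no-effect control and ±100 the full control effect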
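A 23 nL compound transfer followed 12 hours of cell culture at 37 deg C; exposure then lasted 24 hr. Luciferase assay detection reagent was dispensed and plates read for luminescence after a 12 min room-temperature wait.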
PTHR1 ag: PTHR1 (human) receptor agonism; Q03431; HEK293 GP2 PTHR1 cells, GloSensor cAMP luminescence, 1 h; Potency, µM (doses to about 115 µM), for the others: at the top dose activation, usual class: activators; 410,000 compounds, 0.075% hits; further: nearly all actives have a fitted effect of over 55% in size
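HEK-293-derived GP2 cells expressing PTHR1 and a GloSensor cAMP reporter, 3,000/well, plated overnight, given luciferin plus IBMX (each 0.5 mM as added) for 1 h at 37 °C, then compound for 1 h at 37 °C. Luminescence was read after 15 min at room temperature.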
GLP1R ag: activates the human GLP-1 receptor. 380,000 compounds, 0.007% hits. HEK293 GLP-1R CRE-luciferase, luminescence, 4-6 h; cells express a hypersensitive GLP-1R form. P43220. Potency, µM (series often up to 45.6 µM), for the others: top-dose activation, actives largely listed as activators; further: % of control where 0% means no effect
Target sequence (P43220 whole entry, looked up): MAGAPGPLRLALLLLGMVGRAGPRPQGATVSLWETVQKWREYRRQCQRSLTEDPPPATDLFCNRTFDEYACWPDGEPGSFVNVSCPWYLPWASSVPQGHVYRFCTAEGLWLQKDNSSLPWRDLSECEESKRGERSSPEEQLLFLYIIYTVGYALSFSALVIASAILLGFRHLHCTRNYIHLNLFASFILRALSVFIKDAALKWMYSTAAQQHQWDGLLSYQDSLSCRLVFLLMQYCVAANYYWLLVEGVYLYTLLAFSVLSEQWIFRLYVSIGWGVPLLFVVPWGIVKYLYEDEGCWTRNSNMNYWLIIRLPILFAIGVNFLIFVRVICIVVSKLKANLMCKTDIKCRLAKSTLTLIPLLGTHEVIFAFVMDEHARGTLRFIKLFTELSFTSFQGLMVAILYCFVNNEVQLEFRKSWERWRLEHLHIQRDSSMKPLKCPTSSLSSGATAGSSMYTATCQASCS
GLP-1R inv ag: acts as inverse agonist at human GLP-1 receptor. 410,000 compounds, 1.6% hits. HEK293 GLP-1R CRE-luciferase, luminescence, 24 h; GLP-1R form is constitutively active. Potency, µM (doses to about 38.3 µM), for inactives: at the highest dose activity change, negative = inhibition, most hits filed as inhibitors. P43220; further: on the % scale 0 is the no-effect control and ±100 the full control effect; nearly all actives have a fitted effect of over 55% in size
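HEK293 cells stably co-expressing a cAMP-responsive luciferase reporter and constitutively active GLP-1R were seeded, incubated 12 h, then exposed to compounds for 24 h at 37 C. Luminescence was read 12 min after detection reagent; inverse agonists lower signal.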
* hit, by the source's call; i = inactive; ? = inconclusive; . = no result shown; [ ] = remark or other dose. The call rests on the fitted dose curve; in most records, active means well fitted curve in the direction sought with a large enough effect; inconclusive means small, poorly fitted or top-dose-only effect, or another doubt; inactive means no such curve, though single readings can be large; an effect the other way counts as inactive or inconclusive. Potency means the concentration at half of the fitted maximal effect.

SMILES | GLP1R cytotox | PTHR1 ag | GLP1R ag | GLP-1R inv ag
COC(=O)c1ccc(C(=O)OC)c(NC(=O)CSCc2ccc(Br)cc2)c1 | -18% | -25% | -1% | 7.9µM*
CCn1cc(CCCC(=O)NCc2cccc(OC)c2)c2ccccc21 | -2% | i | 14% | 10µM*
COc1cccc2cc(-c3nc4sc(C(=O)Nc5ccc(F)cc5F)c(C)c4c(=O)[nH]3)c(=O)oc12 | 21% | ? | . | 0%
CC(C)CC(=O)Nc1ccc(S(=O)(=O)Nc2nccs2)cc1 | 7% | i | -5% | 6%
COc1cc(/C=N/NC(=O)CC2(C)OCCCO2)ccc1OCc1ccc(Cl)cc1Cl | -3% | -18% | 16% | ?
C=Cc1ccc(CN2C(=O)N(c3cccc(Cl)c3)S(=O)(=O)c3ccccc32)cc1 | -15% | -41% | . | ?
COc1ccc(C(=O)NCC(c2cccs2)N2CCOCC2)cc1OC (configuration not stated) | -8% | -29% | 10% | 5%
CC(C)Cn1c(=O)c2sccc2n2c(CCCC(=O)NCC(C)c3ccccc3)nnc12 (configuration not stated) | -11% | i | . | 8%
CCC(=O)OC1C(N(C)C)CC(C)O[C@H]1O[C@H]1[C@H](C)[C@@H](O[C@H]2CC(OC)[C@@H](O)C(C)O2)[C@H](C)C(=O)O[C@@H](CC)[C@](C)(O)[C@@H](O)[C@H](C)C(=O)[C@@H](C)C[C@]1(C)O (some centres not stated) | . | . | 8% | .
CCNC(=O)C1CCN(Cc2cc3ccccc3n2Cc2ccc(C)cc2)CC1 | 8% | i | . | -9%
COc1ccc(-n2c(Cc3ccccc3)nnc2SCc2ccc([N+](=O)[O-])cc2)cc1 | -25% | i | 35% | ?
CCCC(c1nnnn1CC1CCCO1)N1CCN(c2nc3ccccc3s2)CC1 (configuration not stated) | -1% | -51%[57.5 µM] | 6% | ?
COc1ccccc1CN1CCC(CNS(=O)(=O)c2cc(-c3cc(C)no3)ccc2OC)CC1 | -16% | -2% | 14% | 11µM*
CCc1ccc(CNC(=O)CCCn2ccc3cc(S(=O)(=O)N4CCCC4)ccc32)cc1 | -29% | -21% | . | 8.9µM*
CC(=O)Nc1ccc(S(=O)(=O)NCC2CCC(C(=O)NCCCN(C)Cc3ccccc3)CC2)cc1 (configuration not stated) | -1% | -17% | -3% | ?
CCN(C(=O)CC(C)C)c1nnc(Cn2nnc3ccccc32)s1 | 2% | -2% | 11% | 40%
CCOc1ccc(OCC)c(NC(=O)CN2CCN(c3cc(C)ccc3C)CC2)c1 | ? | -14% | 0% | 13µM*
Cc1ccc2nc(-c3cccc(-c4cccc(Cl)c4)c3)c(NCc3ccccc3)n2c1 | 0% | -7% | -14% | 11µM*
CCN(CC)C(=O)CSc1nc2ccccc2c(=O)n1CC1CCCCC1 | -9% | -22%[57.5 µM] | 16% | 5.6µM*
OC(C#Cc1ccccc1)(c1ccccc1)c1ccccc1 | ? | -24% | 15% | 4.5µM*
CCCCCCCC(=O)CC[C@H]1[C@@H](C/C=C/CCCC(=O)OC(C)C)[C@@H](O)C[C@H]1O | . | . | -7% | .
Cc1ccc(-n2c(=O)[nH]c3cc(C(=O)NCc4ccccc4)ccc3c2=O)cc1 | 4% | -24% | . | 6%
COc1cccc(CN(C)C(=O)c2ccccc2Sc2ccccc2C#N)c1OC | -11% | -13% | 12% | 8.9µM*
CCOC(=O)c1nc(C)nc(Sc2n[nH]c(-c3cc(Cl)cc(Cl)c3)n2)c1C | -2% | -28% | 0% | 19%
Cn1c(=O)c2[nH]c(CNCc3ccccc3Cl)nc2n(C)c1=O | 39% | -4%[57.5 µM] | 24% | 34%
O=C(COC(=O)c1cc(S(=O)(=O)N2CCCC2)ccc1O)NCCc1ccccc1 | 2% | -37% | -6% | -3%
CCN(C(=O)c1ccc(C(C)(C)C)cc1)c1nnc(Cn2nnc3ccccc32)s1 | -17% | -11% | -2% | 5µM*
CN(C)C(CNC(=O)c1cc(S(=O)(=O)N(C)c2ccccc2)ccc1Cl)c1ccccc1 (configuration not stated) | 7% | -15% | 15% | 10µM*
Cc1ccc(O)c(-c2cc(C(=O)Nc3ccc(S(=O)(=O)N4CC(C)OC(C)C4)cc3)[nH]n2)c1 (configuration not stated) | ? | -50% | -9% | 0%
Cc1cccc(CN(Nc2ccccc2)c2ccccc2)n1 | -6% | -3% | -4% | 10µM*

Compound activity (PubChem)
